Source: PubChem BioAssay (Tox21)
“And” between values parts separate entries of the source, which are not always exact repeats. Identical values can stand only once. More than one record can exist for a structure, and the calls need not agree. The source made the active and inactive calls. Unless noted, the call rests on the fitted dose curve; in most records, active means well fitted curve in the direction sought with a large enough effect in the repeat runs; inconclusive means weak or mixed curves; inactive means no such curve, though single readings can be large; an effect the other way counts as inactive or inconclusive.

How the values were obtained:
[1] = qHTS assay to identify small molecule antagonists of the glucocorticoid receptor (GR) signaling pathway - cell viability counter screen (AID 720693); further: nearly all actives have a fitted effect of over 55% in size; further: potency means the concentration at half of the fitted maximal effect
[2] = qHTS assay for identifying genotoxic compounds that show differential cytotoxicity against isogenic chicken DT40 cell lines with known DNA damage response pathways - wild type cell line (AID 743012); further: nearly all actives have a fitted effect of over 60% in size; further: potency means the concentration at half of the fitted maximal effect
Outline: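 Using parental DT40 (300 cells/well), compounds delivered in DMSO incubate 40 h at 37 C/5% CO2. CellTiter-Glo reagent then stands 30 min at room temperature, and luminescence gives cell viability.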

[3] = qHTS assay for identifying genotoxic compounds that show differential cytotoxicity against isogenic chicken DT40 cell lines with known DNA damage response pathways - Rev3 mutant cell line (AID 743014); further: nearly all actives have a fitted effect of over 55% in size; further: potency means the concentration at half of the fitted maximal effect
[4] = qHTS assay to identify small molecule antagonists of the androgen receptor (AR) signaling pathway - cell viability counter screen (AID 743033; further: nearly all actives have a fitted effect of over 45% in size; further: potency means the concentration at half of the fitted maximal effect)
[5] = qHTS assay to identify small molecule antagonists of the thyroid receptor (TR) signaling pathway (AID 743065); further: nearly all actives have a fitted effect of over 55% in size; further: potency means the concentration at half of the fitted maximal effect
Outline: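 GH3.TRE-Luc rat pituitary cells (two TREs driving luciferase) were dosed with compound, then stimulated with 1 nM T3 (final) for 23.5 h at 37 C. ONE-Glo luminescence was the read-out, with CellTiter-Fluor fluorescence as the cytotoxicity counter-screen.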

[6] = test system: thyroid hormone receptor (rat, GH3 cells); test: qHTS assay to identify small molecule agonists of the thyroid receptor (TR) signaling pathway (AID 743066; calls by dose curve; further: potency means the concentration at half of the fitted maximal effect)
[7] = qHTS assay to identify small molecule antagonists of the estrogen receptor alpha (ER-alpha) signaling pathway - cell viability counter screen (AID 743074; calls by dose curve;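 further: HEK293 cells carrying ER-alpha-UAS-bla reporter stimulated with 17beta-estradiol; nearly all actives have a fitted effect of over 45% in size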; further: potency means the concentration at half of the fitted maximal effect)
[8] = qHTS assay to identify small molecule antagonists of the estrogen receptor alpha (ER-alpha) signaling pathway using the BG1 cell line - cell viability counter screen (AID 743081);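 further: compound given together with 17beta-estradiol as the ER stimulus; nearly all actives have a fitted effect of over 45% in size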; further: potency means the concentration at half of the fitted maximal effect
[9] = molecular target: Aromatase (Homo sapiens) (UniProt P11511); test: qHTS assay to identify aromatase inhibitors (AID 743083); further: nearly all actives have a fitted effect of over 55% in size; further: potency means the concentration at half of the fitted maximal effect
Aromatase (Homo sapiens), sequence (P11511 whole entry, looked up): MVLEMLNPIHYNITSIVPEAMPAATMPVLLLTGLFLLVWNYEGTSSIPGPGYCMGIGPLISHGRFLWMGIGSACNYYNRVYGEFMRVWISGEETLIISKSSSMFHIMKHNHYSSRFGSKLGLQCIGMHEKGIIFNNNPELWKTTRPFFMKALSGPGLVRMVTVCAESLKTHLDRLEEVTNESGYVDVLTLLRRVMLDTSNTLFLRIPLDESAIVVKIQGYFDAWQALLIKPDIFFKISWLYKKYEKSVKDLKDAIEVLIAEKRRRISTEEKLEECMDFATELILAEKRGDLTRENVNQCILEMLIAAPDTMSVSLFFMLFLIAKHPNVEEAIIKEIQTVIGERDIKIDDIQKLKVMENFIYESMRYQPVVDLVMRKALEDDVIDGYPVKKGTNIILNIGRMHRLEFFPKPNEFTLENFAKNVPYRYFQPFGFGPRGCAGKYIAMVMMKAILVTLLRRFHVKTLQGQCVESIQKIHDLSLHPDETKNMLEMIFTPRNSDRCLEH

[10] = qHTS assay to identify aromatase inhibitors - cell viability counter screen (AID 743084); further: potency means the concentration at half of the fitted maximal effect
[11] = molecular target: Androgen receptor (Homo sapiens) (UniProt P10275); test: qHTS assay to identify small molecule agonists of the androgen receptor (AR) signaling pathway (AID 743036; active means well fitted activation curve with a large enough effect in the signal ratio in the repeat runs, with a control signal flat, not every such curve was filed as active; inconclusive means weak or mixed curves, or effect the other way; inactive means no such curve, though single readings can be large or run the other way; the % refers to the signal ratio)
Androgen receptor (Homo sapiens), sequence (P10275 whole entry, looked up): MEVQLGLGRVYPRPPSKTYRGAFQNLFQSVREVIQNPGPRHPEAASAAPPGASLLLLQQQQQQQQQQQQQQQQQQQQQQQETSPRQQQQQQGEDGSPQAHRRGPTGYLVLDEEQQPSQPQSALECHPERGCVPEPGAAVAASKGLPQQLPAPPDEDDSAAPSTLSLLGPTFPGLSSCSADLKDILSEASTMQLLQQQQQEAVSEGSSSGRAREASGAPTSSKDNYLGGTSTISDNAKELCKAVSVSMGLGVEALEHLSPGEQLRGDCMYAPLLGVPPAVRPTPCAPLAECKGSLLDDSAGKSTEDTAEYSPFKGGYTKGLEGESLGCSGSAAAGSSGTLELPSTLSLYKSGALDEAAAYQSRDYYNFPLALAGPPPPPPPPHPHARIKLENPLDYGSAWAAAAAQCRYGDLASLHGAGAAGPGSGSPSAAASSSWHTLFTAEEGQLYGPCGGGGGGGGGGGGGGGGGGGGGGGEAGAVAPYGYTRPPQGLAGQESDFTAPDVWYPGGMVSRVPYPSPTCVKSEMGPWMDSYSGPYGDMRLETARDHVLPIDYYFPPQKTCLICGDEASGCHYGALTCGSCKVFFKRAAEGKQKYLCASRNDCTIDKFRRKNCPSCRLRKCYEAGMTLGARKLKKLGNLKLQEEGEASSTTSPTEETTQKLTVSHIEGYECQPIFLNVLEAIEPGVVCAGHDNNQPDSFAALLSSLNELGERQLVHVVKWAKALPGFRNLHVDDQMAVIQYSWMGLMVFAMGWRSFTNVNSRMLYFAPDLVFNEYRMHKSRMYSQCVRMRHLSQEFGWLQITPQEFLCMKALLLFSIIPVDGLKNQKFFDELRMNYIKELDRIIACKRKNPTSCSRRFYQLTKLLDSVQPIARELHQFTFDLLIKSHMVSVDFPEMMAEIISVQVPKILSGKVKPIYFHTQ
Outline: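 AR-UAS-bla HEK293 cells, plated 4 h before dosing, were treated with compound for 16 h at 37C. beta-Lactamase reporter read after 2 h with LiveBLAzer B/G FRET substrate at room temperature.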

[12] = qHTS assay to identify small molecule antagonists of the androgen receptor (AR) signaling pathway using the MDA cell line - cell viability counter screen (AID 743041; further: nearly all actives have a fitted effect of over 45% in size; further: potency means the concentration at half of the fitted maximal effect)
Outline: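 MDA-kb2 AR-luc cells (MMTV-luciferase, AR/GR responsive) treated with compounds plus R1881 agonist for 16 h at 37C. CellTiter-Fluor added at 15.5 h; fluorescence read after 30 min in the same wells.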

[13] = molecular target: Androgen receptor (Homo sapiens) (UniProt P10275); test: qHTS assay to identify small molecule antagonists of the androgen receptor (AR) signaling pathway using the MDA cell line (AID 743042; further: nearly all actives have a fitted effect of over 55% in size; further: potency means the concentration at half of the fitted maximal effect)
Outline: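 MDA-kb2 breast carcinoma cells carrying MMTV-luciferase (AR/GR responsive) were co-treated with compounds and the agonist R1881 for 16 h at 37C. Inhibition read as ONE-Glo luminescence; CellTiter-Fluor fluorescence measured in parallel for cytotoxicity.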

[14] = qHTS assay to identify small molecule antagonists of the thyroid receptor (TR) signaling pathway - cell viability counter screen (AID 743064); further: nearly all actives have a fitted effect of over 50% in size; further: potency means the concentration at half of the fitted maximal effect
Outline: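 GH3.TRE-Luc rat pituitary cells dosed after 4 hr plating, co-stimulated with T3 at 1 nM final, incubated 23.5 h at 37 C. Viability measured in the same wells by CellTiter-Fluor fluorescence after 30 min further at 37 C.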

[15] = molecular target: Estrogen receptor (Homo sapiens) (UniProt P03372); test: qHTS assay to identify small molecule antagonists of the estrogen receptor alpha (ER-alpha) signaling pathway (AID 743069; active means well fitted curve in the direction sought with a large enough effect in the signal ratio in the repeat runs, not every such curve was filed as active; inconclusive means weak or mixed curves, or effect the other way; inactive means no such curve, though single readings can be large or run the other way; the % refers to the signal ratio)
Estrogen receptor (Homo sapiens), sequence (P03372 whole entry, looked up): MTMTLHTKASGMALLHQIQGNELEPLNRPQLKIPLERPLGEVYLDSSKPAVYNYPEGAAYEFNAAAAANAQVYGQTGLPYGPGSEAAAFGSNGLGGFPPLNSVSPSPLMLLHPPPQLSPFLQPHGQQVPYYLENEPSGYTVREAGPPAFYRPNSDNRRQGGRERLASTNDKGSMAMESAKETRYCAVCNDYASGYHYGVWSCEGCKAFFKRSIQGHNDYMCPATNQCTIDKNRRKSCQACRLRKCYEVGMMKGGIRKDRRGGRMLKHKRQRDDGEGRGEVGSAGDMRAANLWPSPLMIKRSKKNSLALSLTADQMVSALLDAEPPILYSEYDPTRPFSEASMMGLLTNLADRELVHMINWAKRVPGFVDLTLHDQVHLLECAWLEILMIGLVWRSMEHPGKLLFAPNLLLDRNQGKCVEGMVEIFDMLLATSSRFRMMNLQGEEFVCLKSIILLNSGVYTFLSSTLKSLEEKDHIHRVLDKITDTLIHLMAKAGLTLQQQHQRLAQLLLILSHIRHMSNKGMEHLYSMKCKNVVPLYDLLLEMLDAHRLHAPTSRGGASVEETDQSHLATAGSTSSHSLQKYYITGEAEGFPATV
Outline: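 HEK293 ER-alpha-UAS-bla GripTite cells, held overnight in 2% charcoal-stripped FBS, 5,000 cells/well, preincubated 4 h, then compound plus 17beta-estradiol for 18 h at 37C. Beta-lactamase read by LiveBLAzer B/G FRET substrate, 2 h at room temperature.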

[16] = molecular target: Estrogen receptor (Homo sapiens) (UniProt P03372); test: qHTS assay to identify small molecule agonists of the estrogen receptor alpha (ER-alpha) signaling pathway (AID 743075; calls by dose curve; further: potency means the concentration at half of the fitted maximal effect)
[17] = molecular target: Estrogen receptor (Homo sapiens) (UniProt P03372); test: qHTS assay to identify small molecule agonists of the estrogen receptor alpha (ER-alpha) signaling pathway using the BG1 cell line (AID 743079); further: nearly all actives have a fitted effect of over 20% in size; further: potency means the concentration at half of the fitted maximal effect
[18] = qHTS assay to identify small molecule antagonists of the estrogen receptor alpha (ER-alpha) signaling pathway using the BG1 cell line (AID 743080; calls by dose curve;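 further: BG1 cells stimulated with 17beta-estradiol alongside compound; series mostly up to about 70 µM; nearly all actives have a fitted effect of over 25% in size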)
Outline: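 BG1-Luc-4E2 cells (endogenous full-length ER-alpha, stable 4×ERE-luciferase) were starved 5 days in phenol-red-free medium with 10% charcoal-stripped FBS, plated 24 h, then given compound plus 17beta-estradiol for 21.5 h at 37 C; ONE-Glo luminescence read after 30 min.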

[19] = qHTS assay for identifying genotoxic compounds that show differential cytotoxicity against isogenic chicken DT40 cell lines with known DNA damage response pathways - Rad54/Ku70 mutant cell line (AID 743015); further: potency means the concentration at half of the fitted maximal effect; nearly all actives have a fitted effect of over 60% in size
[20] = molecular target: Androgen receptor (Homo sapiens) (UniProt P10275); test: qHTS assay to identify small molecule agonists of the androgen receptor (AR) signaling pathway using the MDA cell line (AID 743040; further: nearly all actives have a fitted effect of over 20% in size)
Outline: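 MDA-kb2 breast carcinoma cells carrying MMTV-luciferase (responsive to AR and GR), plated 5 h then treated 16 h with compounds at 37C, 0% CO2. Read-out was ONE-Glo luminescence after 30 min at room temperature.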

Measured: Potency

CC(C)OC(=O)C(C)N(C(=O)c1ccccc1)c1ccc(F)c(Cl)c1 (stereo not drawn)
active: [2] 6.11 µM | [3] 6.86 µM | [5] 61.1 µM
inactive: [1] | [4] | [6] | [7] | [8] | [9] | [10]

Cc1nn(C)c(Oc2ccccc2)c1/C=N/OCc1ccc(C(=O)OC(C)(C)C)cc1
inactive: [1] | [11]
active: [2] 0.0022 µM | [3] 0.0024 µM | [12] 7.7 nM | [13] 2.4 nM

CN1CCC(N(Cc2cccs2)c2ccccc2)CC1
active: [2] 9.44 µM | [3] 11.9 µM | [14] 11.9 µM | [5] 23.7 µM
inactive: [1] | [4] | [12] | [6] | [15] | [7] | [16] | [17] | [18] | [8] | [9] | [10]

CN(C)CCCN1c2ccccc2Sc2ccccc21
inactive: [1] | [12] | [6] | [7] | [8] | [9]
active: [2] 9.02 µM | [3] 5.69 µM | [19] 10.1 µM | [14] 2.85 µM

CCN(CC)CCNc1ccc(CNC=O)c2sc3ccc(OC)cc3c(=O)c12
active: [1] 38.9 µM | [2] 8.63 µM | [3] 9.69 µM | [19] 0.969 µM | [14] 8.63 µM | [5] 24.3 µM | [16] 4.36 µM [inconclusive] | [17] 2.73 µM | [8] 4.86 µM | [9] 38.6 µM | [10] 48.6 µM
inactive: [12] | [7]

C=C(C)C(=O)OCCO
inactive: [1] | [2] | [3] | [4] | [12] | [14] | [5] | [6] | [15] | [7] | [16] | [17] | [18] | [8] | [9] | [10]

CN(C)C(=O)NC1(c2ccccc2)CCN(CC[C@@]2(c3ccc(F)c(F)c3)CN(C(=O)c3ccccc3)CCO2)CC1
active: [2] 40.2 µM | [3] 25.3 µM | [14] 31.9 µM | [5] 56.7 µM
inactive: [1] | [4] | [7] | [9] | [10]

CCCCCCCCCc1ccc(OCCOCCO)cc1
active: [2] 2.37 µM and 909 nM | [3] 3.76 µM and 1.81 µM | [4] 13.4 µM and 8.17 µM | [12] 11.1 µM and 5.11 µM | [13] 4.73 µM and 1.44 µM | [5] 18.8 µM | [7] 15.1 µM and 16.3 µM | [8] 15 µM | [9] 22.8 µM | [10] 21.1 µM and 22.8 µM
18.8 µM (active) and inactive: [14]
inactive: [1] | [11] | [6]

NCC(=O)CCC(=O)O
active: [6] 26.6 µM
inactive: [1] | [2] | [3] | [4] | [14] | [5] | [15] | [7] | [16] | [17] | [18] | [8] | [9] | [10]

CCCCCCCCCCCc1ccccc1
active: [3] 60.3 µM
inactive: [1] | [2] | [4] | [12] | [14] | [5] | [6] | [16] | [17] | [18] | [8] | [9] | [10]

CCCCCCCCCCCCCCCCOS(=O)(=O)O
inactive: [1] | [2] | [3] | [4] | [11] | [20] | [12] | [13] | [6] | [7] | [16] | [17] | [18] | [8] | [9] | [10]

CCCOC(C(=O)OC1CCN(C)CC1)(c1ccccc1)c1ccccc1
active: [2] 5.96 µM | [3] 7.5 µM | [19] 11.9 µM | [14] 18.8 µM | [5] 26.6 µM
inactive: [1] | [12] | [15] | [7] | [16] | [17] | [18] | [9]

C=CC(=O)OCCOc1ccccc1
inactive: [1] | [4] | [14] | [6] | [7] | [8] | [9] | [10]
active: [2] 54.4 µM | [3] 61.1 µM | [5] 54.4 µM

COc1ccc(-c2nc3ccc(C4=NNC(=O)CC4C)cc3[nH]2)cc1 (stereo not drawn)
active: [2] 11.9 µM | [3] 11.9 µM | [19] 18.8 µM | [5] 23.7 µM
inactive: [1] | [12] | [13] | [6] | [7] | [8] | [9] | [10]

C[C@H]1C[C@H]2[C@@H]3CCC4=CC(=O)C=C[C@]4(C)[C@@]3(Cl)[C@@H](O)C[C@]2(C)[C@@]1(O)C(=O)CO
inactive: [1] | [2] | [3] | [4] | [14] | [5] | [6] | [7] | [16] | [17] | [8] | [9] | [10]

c1ccc(CNCCNCc2ccccc2)cc1
inactive: [1] | [2] | [3] | [4] | [12] | [14] | [6] | [7] | [16] | [17] | [18] | [8] | [9] | [10]

CCCNCC(O)COc1ccccc1C(=O)CCc1ccccc1 (stereo not drawn)
inactive: [1] | [7] | [8] | [10]
active: [2] 6.68 µM | [3] 11.9 µM | [19] 11.9 µM | [14] 29.8 µM | [5] 23.7 µM

Cc1[nH]c(C)c(Cl)c(=O)c1Cl
inactive: [1] | [2] | [3] | [4] | [12] | [14] | [5] | [6] | [15] | [7] | [16] | [17] | [18] | [8] | [9] | [10]

O=C(Nc1ccccc1)c1ccccc1O
inactive: [1] | [20] | [14] | [6] | [8] | [9] | [10]
active: [2] 48.6 µM | [3] 48.6 µM | [19] 30.6 µM | [5] 61.1 µM
